PrPC TRFRET = reduces human prion protein on the cell surface; inhibition, % at 13.8 µM; cell surface PrPC, TR-FRET read-out; hit rate 0.43% among 370,000; P04156; in the data active = inhibition above about 24%; also: 0% = median of the test wells and 100% = reference compound wells
FBA Mtb inh = inhibits M. tuberculosis FBA enzyme. P9WQA3. purified M. tuberculosis FBA, fluorescence read-out. inhibition, % at 1 µM. hit rate 2.3% among 360,000. AID 588726; in the data active = inhibition above about 27%;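 also: 0% = vehicle and 100% = reference inhibitor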
Target sequence (P9WQA3 whole entry, looked up): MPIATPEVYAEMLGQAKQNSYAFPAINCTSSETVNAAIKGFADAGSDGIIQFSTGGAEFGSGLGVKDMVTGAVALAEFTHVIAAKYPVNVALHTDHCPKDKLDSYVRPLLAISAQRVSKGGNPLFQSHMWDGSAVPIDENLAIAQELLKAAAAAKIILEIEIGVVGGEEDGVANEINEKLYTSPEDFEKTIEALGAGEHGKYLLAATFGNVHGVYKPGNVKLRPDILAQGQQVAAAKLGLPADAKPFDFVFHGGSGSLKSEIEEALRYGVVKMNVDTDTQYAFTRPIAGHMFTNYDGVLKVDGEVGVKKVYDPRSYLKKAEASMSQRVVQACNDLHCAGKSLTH
PrP 5UTR inh = inhibition of PrP 5' UTR reporter expression; inhibition, % (concentration not given with the values); cell-based PrP 5' UTR mRNA reporter, plate reader; hit rate 0.35% among 340,000; AID 488862; in the data active = inhibition above about 52%; also: 0 = median of the neutral control wells
Yp Topo-I inh = blocks Yersinia pestis topoisomerase I activity. activity, % at 10 µM. Y. pestis Topo-I cleavage product accumulation, plate reader. hit rate 0.064% among 360,000; in the data active = activity above about 50%, passing the limit was not always enough
Mtb hypoxia inh = Mtb hypoxia fluorescent reporter inhibition | M. tuberculosis hypoxia-regulated fluorescent reporter, fluorescence | fluorescence inhibition, % (no concentration beside the values) | hit rate 0.1% among 300,000; in the data active = fluorescence inhibition mostly above about 23%, no sharp cut-off; inactive = mostly below about 17%
GDH-TPI inh = GDH-TPI coupled enzyme inhibition counter-screen; GDH-TPI coupled enzyme counterscreen, NADH absorbance; inhibition, % at 4.8 µM; hit rate 1.2% among 360,000; in the data active = inhibition above about 30%;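 also: 0% = DMSO wells and 100% = wells lacking the enzyme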
PrPC TRFRET cf = confirmation of inhibitors of cell surface human prion protein | shares compounds with PrPC TRFRET | cell surface PrPC level, TR-FRET | inhibition, % at 13.8 µM | hit rate 65% among 1,500 | AID 743200; in the data active = inhibition above about 25%
LD9 cytotox = kills or reduces viability of LD9 cells in PrPc counter-screen. shares compounds with PrPC TRFRET. LD9 cells cytotoxicity, luminescence viability. inhibition, % at 13.8 µM. hit rate 29% among 1,500; in the data active = inhibition above about 9.5%
* hit, by the source's call; . = not tested or not shown. Most compounds without a hit are left out; they make up all but 3.8% or so of the library.

SMILES	PrPC TRFRET	FBA Mtb inh	PrP 5UTR inh	Yp Topo-I inh	Mtb hypoxia inh	GDH-TPI inh	PrPC TRFRET cf	LD9 cytotox
COc1cccc(C=Nc2nc3ccccc3[nH]2)c1O	.	.	.	.	5.4	.	.	.
Cc1cccn2c(=O)c3cc(C(=O)N4COCC4(C)C)n(Cc4ccccc4)c3nc12	5.7	4.2	-23.3	6.1	-9.9	-8.9	.	.
CCN(CC)C(=O)C1CCCc2c1[nH]c1ccc(Cl)cc21 (stereo unspecified)	26.4*	3.0	4.8	8.0	0.8	0.9	6.6	-6.8
O=C(NN=Cc1ccco1)c1ccc(NC(=O)c2ccc(Cl)cc2)cc1	.	.	.	.	-7.8	.	.	.
CC1CN(Cc2c(O)ccc3c2oc(=O)c2ccccc23)CC(C)O1 (stereo unspecified)	8.3	5.0	-20.9	-3.3	3.2	17.3	.	.
CCOc1cc(/C=N\NC(=O)C2C(=O)NCC2c2ccccc2)ccc1OC (stereo unspecified)	2.1	1.5	5.0	8.9	.	13.8	.	.
OCC(O)C=NNc1nc(N2CCCCC2)nc(N2CCCCC2)n1 (stereo unspecified)	.	.	.	.	10.9	.	.	.
COc1ccc(-n2ncc3c(N4CCC(C(N)=O)CC4)ncnc32)cc1	36.5*	1.4	-43.6	-13.5	-2.0	11.0	29.2*	-3.8
O=C(Nc1nnc(CC(c2ccccc2)c2ccccc2)s1)c1ccco1	40.4*	7.2	-7.6	-1.8	-2.9	12.4	42.1*	-6.8
CN(c1ccc(Cl)cc1)c1cc(=O)n(C)c2ccccc12	24.6*	6.8	0.8	33.0	20.6	18.1	20.1	0.5
O=C(Nc1ccccc1Cl)c1cc(C2CCCN(C(=O)C3CCCCC3)C2)on1 (stereo unspecified)	0.4	-4.6	.	26.3	.	-1.8	.	.
CC(=O)c1sc(Nc2ccccc2)nc1C	-2.4	5.5	.	.	.	.	.	.
CCOC(CCn1ccc(O)c(Cc2ccc(Cl)cc2)c1=O)OCC	35.0*	-1.7	4.6	-5.6	-7.7	11.0	11.2	-1.2
CNc1nc(-c2ccccn2)nnc1-c1ccccc1	8.3	1.0	-2.8	5.3	.	5.3	.	.
Cc1c(C(=O)c2ccccc2C(=O)O)sc2ccccc12	33.3*	0.7	-13.2	-2.7	1.3	7.3	54.3*	-5.8
COc1ccc(S(=O)(=O)N2CCOC23CCN(C(=O)c2ccc(Cl)cc2Cl)CC3)cc1	53.4*	-3.4	-16.4	3.8	12.8	-6.0	46.5*	2.4
Cc1ccc(C=NNC(=O)c2nnn(-c3nonc3N)c2-c2ccccc2)o1	.	.	.	.	13.6	.	.	.
COC(=O)[C@]1(Cc2ccccc2)NC(c2ccc(-c3cccc(Cl)c3)cc2)C2C(=O)N(C)C(=O)C21 (stereo partly specified)	.	.	.	.	2.2	.	.	.
CC(C)CCNC(=O)c1c(N)n(CC2CCCO2)c2nc3ccccc3nc12 (stereo unspecified)	-2.9	18.8	-10.6	45.4	7.9	11.7	.	.
O=C(CSc1cnc2ccccc2n1)NC1CCCC1	33.1*	3.4	-13.1	3.4	9.4	14.6	39.7*	-1.0
c1ccc(-c2cc3ccccc3cn2)cc1	-4.9	2.9	-74.8	6.2	.	1.7	.	.
COc1ccc(-n2c(O)c(C=NNS(=O)(=O)c3ccc(C)cc3)c3ccccc3c2=O)cc1OC	.	.	.	.	-5.1	.	.	.
CC(=NNC(=O)c1ccccc1O)c1cccs1	.	.	.	.	-0.2	.	.	.
COc1cc(/C=C/C(=O)NCCn2c(C)cc3ccccc32)cc(OC)c1OC	48.8*	1.0	-1.8	23.7	2.4	0.0	-3.9	10.2*
